Data on 21 compounds can be found in PubChem BioAssay.

Values without a mark were called inactive. No rule for the calls is given here.

The target of the assay is Pantothenate synthetase (Mycobacterium tuberculosis (strain ATCC 25618 / H37Rv)) (UniProt P9WIL5). The assay is described as follows: Recombinant Mtb pantothenate synthetase (PanC) inhibitors, coupled enzyme, confirmatory (AID 375).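 Also: 0% = full reaction with vehicle and 100% = no enzyme background.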 The conditions noted are these: coupled enzyme assay; at 10 µM, active compounds read high.
Chain of Pantothenate synthetase (Mycobacterium tuberculosis (strain ATCC 25618 / H37Rv)) (P9WIL5 whole entry, looked up): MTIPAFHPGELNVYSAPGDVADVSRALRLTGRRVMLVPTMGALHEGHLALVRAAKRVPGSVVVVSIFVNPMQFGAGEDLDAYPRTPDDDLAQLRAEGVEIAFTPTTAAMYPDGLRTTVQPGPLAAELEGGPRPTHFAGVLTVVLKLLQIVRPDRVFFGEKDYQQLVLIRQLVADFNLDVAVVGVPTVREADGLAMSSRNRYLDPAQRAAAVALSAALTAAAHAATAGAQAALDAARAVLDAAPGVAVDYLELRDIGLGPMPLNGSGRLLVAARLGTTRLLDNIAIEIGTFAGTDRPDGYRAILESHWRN
As to `CCc1cccc2c3c([nH]c12)C(CC)(CC(=O)O)OCC3` (stereo unspecified), the inhibition is 0%.

As for `COc1cccc(Nc2c(F)c(F)c(F)c(F)c2C(=O)O)c1`, the inhibition was 7%.

`CC(=O)c1c(C)[nH]c(C(=O)Nc2ccc3c(c2)OCCO3)c1C`: the inhibition was 3%.

Turning to `Cc1cnc(C(=O)Nc2ccccc2-n2cccc2)cn1`, the inhibition was 3%.

For the compound `Cc1ccc(C(O)c2nc3ccccc3n2C(C)C)cc1` (stereo unspecified), the inhibition was 0%.

On to `CN(C)c1nc(SCCOC(=O)c2ccccc2)nc(N(C)C)n1`, for which the inhibition is 6%.

Turning to `Cc1nc(N2CCc3ccccc32)[nH]c(=O)c1CCC(C)C`, the inhibition is 0%.

Regarding `CCCC(=O)Nc1ccc(OCC(=O)OC)cc1`, the inhibition is 5%.

For the compound `CCCN(CCC)S(=O)(=O)c1ccc(C(=O)Nc2nnc(-c3cccc(OC)c3)o2)cc1`, the inhibition is 6%.

`Cc1ccc(S(=O)(=O)N2CCCC2C(=O)OCc2nc3ccccc3s2)cc1` (stereo unspecified): the inhibition was 0%.

Take `COc1ccc(N(C)C(=O)CCS(=O)(=O)c2cccc3nonc23)c(OC)c1`: the inhibition was 0%.

Turning to `COCCNC(=O)CN1CCN(Cc2cccc(Cl)c2)C1=O`, the inhibition is 0%.

`O=C(Cn1nc(Cc2ccncc2)c2ccccc2c1=O)N1CCN(C(=O)c2ccco2)CC1`: the inhibition is 0%.

`CCOC(=O)N1CCN(c2cc(=O)n(-c3cccc(Br)c3)c(=O)[nH]2)CC1`: the inhibition was 0%.

Regarding `O=C(CSc1nnc(-c2ccncc2)n1-c1ccc(F)cc1)NC(=O)NCc1ccco1`, the inhibition was 0%.

With `O=C(COC(=O)c1cc(S(=O)(=O)N2CCOCC2)ccc1O)NCC1CCCO1` (stereo unspecified), the inhibition was 15%.

On to `CCn1c(Cc2ccccc2)nnc1SCC(=O)Nc1ccc(N2CCOCC2)c(Cl)c1`, for which the inhibition is 6%.

`O=C(CCN1C(=O)c2ccccc2C1=O)OCN1C(=O)c2ccccc2C1=O`: the inhibition is 5%.

As to `COc1cccc(N2CCN(c3c4c(nc5ncnn35)CCC4)CC2)c1`, the inhibition is 0%.

For the compound `CCCc1nnc(NC(=O)NCCN2C(=O)C3C4C=CC(C4)C3C2=O)s1` (stereo unspecified), the inhibition is 0%.

`Cc1ccc(-c2nc3cc(NC(=O)C(C)C)ccc3o2)cc1C`: the inhibition is 0%.
